# HCV inh = blocks hepatitis C virus. Huh7.5.1 HCVcc-Cre infection, luciferase reporter, 44 h. Potency, µM (highest dose often 41.8 µM), for the others: top-dose activity change, negative = inhibition, actives largely listed as inhibitors. hit rate 3.4% among 340,000. AID 651820
#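 HCVcc-Cre virus at an moi near 0.5 was added right after compound to cells cultured 4 h from seeding (1,000 cells/well). Luciferase activity was determined 44 h later, 15 min after substrate addition at RT.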
# Pf growth 96h = inhibits malaria parasite growth, 96 h | P. falciparum luciferase reporter growth, 96 h | hit rate 6.9% among 320,000 | Potency, µM (series often up to 28.7 µM), for inactives: top-dose activity change, negative = inhibition, hits mostly inhibitors | AID 504834
#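 Parasite growth measured via integrated firefly luciferase reporter in P. falciparum. Infected erythrocytes at 2% hematocrit, 0.05% parasitemia final were treated 96 hours at 37 C under 5% CO2, and luminescence was read.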
# AMA1-RON2 inh = disrupts binding of P. falciparum AMA1 to RON2; AlphaScreen AMA1-biotinylated RON2 peptide binding; Potency, µM (highest dose often 58.2 µM), for inactives: top-dose activity change, negative = inhibition, actives largely listed as inhibitors; hit rate 0.2% among 360,000;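 also: 0% = vehicle wells and -100% = peptide control; nearly all actives have a fitted effect of over 45% in size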
#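 AMA1 (3D7) with his tag at 25 nM final met compounds first, then biotinylated RON2 peptide at 25 nM; detection used donor plus acceptor beads, 10 µg/mL apiece, read by AlphaScreen after 30 min at room temperature.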
# AmpC inh no detg = AmpC beta-lactamase inhibition without detergent | Potency, µM (doses to about 57.1 µM), for the others: top-dose activity change, negative = inhibition, usual class: inhibitors | P00811 | AmpC nitrocefin hydrolysis, absorbance 480 nm, 0.0001% Triton | hit rate 0.52% among 330,000;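 also: plate controls were no compound for no effect and no enzyme for full effect; nearly all actives have a fitted effect of over 20% in size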
# Target sequence (P00811 whole entry, looked up): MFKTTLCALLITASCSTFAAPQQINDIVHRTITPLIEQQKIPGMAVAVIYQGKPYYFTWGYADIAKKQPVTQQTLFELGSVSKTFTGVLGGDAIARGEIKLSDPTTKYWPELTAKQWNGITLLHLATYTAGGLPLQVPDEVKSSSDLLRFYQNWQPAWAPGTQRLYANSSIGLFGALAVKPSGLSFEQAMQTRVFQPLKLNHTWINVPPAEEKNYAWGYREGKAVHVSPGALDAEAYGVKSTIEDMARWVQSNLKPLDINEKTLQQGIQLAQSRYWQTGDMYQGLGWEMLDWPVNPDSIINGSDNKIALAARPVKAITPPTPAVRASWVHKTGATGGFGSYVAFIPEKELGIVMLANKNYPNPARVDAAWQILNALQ
#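 AmpC (5.3 nM in the dispensed reagent) in 20 mM phosphate pH 7.0 with 0.01% (detergent screen) or 0.0001% Triton X-100 was preincubated with compounds for 15 min at room temperature. Nitrocefin was then added from an 800 uM solution, and hydrolysis was followed at 480 nm.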
# Pf growth 48h = inhibits P. falciparum growth in the first generation, 48 h | hit rate 5.9% among 310,000 | Potency, µM (doses to about 28.7 µM), for the others: top-dose activity change, negative = inhibition, actives largely listed as inhibitors | P. falciparum luciferase growth in erythrocytes, 48 h
#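 Read-out is firefly luciferase luminescence from an integrated reporter in P. falciparum, so falling signal marks reduced parasite growth. Infected erythrocytes were at 2% hematocrit and 0.1% parasitemia (final) in Albumax-supplemented RPMI 1640.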
# AmpC inh detg = blocks E. coli AmpC beta-lactamase in detergent assay | AmpC hydrolysis of nitrocefin, absorbance 480 nm, 0.01% Triton | Potency, µM (doses to about 114 µM), without a hit: at the highest dose activity change, negative = inhibition, hits mostly inhibitors | hit rate 0.041% among 370,000 | AID 485294;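 also: 0% = no-compound wells and -100% = no-enzyme wells; nearly all actives have a fitted effect of over 25% in size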
#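 20 mM phosphate pH 7.0 + 0.01% (detergent screen) or 0.0001% Triton X-100; 5.3 nM AmpC reagent; cpd preinc 15 min RT; nitrocefin (800 uM stock) to start; A480 q20 s × 4 min; Activity was normalised to no-enzyme and no-compound control wells.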
# The depositor's hits bear a star; ? = inconclusive; nt = not tested or not shown; ! = not active in a repeat; [ ] = another dose, or the depositor's remark. Rows were chosen to be rich in hits. Some 11% of all compounds tested hit in one or more screens of this group. Calls follow the shape of the dose curve; as a rule, active = well fitted curve in the direction sought with a large enough effect; inconclusive = small, poorly fitted or top-dose-only effect, or another doubt; inactive = no such curve, though single readings can be large; an effect the other way counts as inactive or inconclusive. Unless noted, % is scaled to controls: 0 for no effect and ±100 for the full control effect; potency is read from the fitted curve at half-maximal effect.
SMILES,HCV inh,Pf growth 96h,AMA1-RON2 inh,AmpC inh no detg,Pf growth 48h,AmpC inh detg
CCN(Cc1ccc(NC(C)=O)cc1)CC1CCCN(CCc2cccc(F)c2)C1 (stereo not drawn),?,?,3.0%,-1.3%,?,-10.7%
O=C(O)C(CCCCN1C(=O)c2ccccc2C1=O)N1C(=O)c2ccccc2C1=O (stereo not drawn),-11.1%,10.4µM*,2.5%,-11.2%,31.3%,3.0%
CCCCCC(=O)Nc1cccc(C2=NOC3(C2)C[C@H](C(N)=O)N(C(=O)c2ccccc2C(=O)c2ccccc2)C3)c1 (stereo partly drawn),?,?,-2.4%,168.8%,9.28µM*,-2.0%
CC(=O)Nc1ccc(N(C)C)cc1[N+](=O)[O-],12.5%,0.0%,12.9%,-5.3%,2.62µM*,0.3%
Nc1nc2c(s1)CC(c1ccccc1)CC2 (stereo not drawn),-4.9%,5.22µM*,-9.9%,-24.7%,21.4%,-14.0%
O=C(c1ccc(Cl)c(S(=O)(=O)N2CCCCCC2)c1)N1CCN(c2ccccn2)CC1,7.08µM*,?,0.0%,67.0%,nt,-3.1%
CN1CCN(c2cc(-c3ccccc3)nc3cc(-c4ccc(F)cc4)nn23)CC1,?,-9.2%,7.4%,15.9%,nt,-10.0%
O=S(=O)(c1ccc2c(c1)OCCO2)N1CCC(O)(c2ccc(Cl)cc2)CC1,-24.3%,9.28µM*,10.0%,-21.5%,8.9%,4.0%
FC(F)(F)c1nc(N2CCCC2)ncc1-c1nnnn1-c1ccccc1,11.2µM*,33.3%,9.2%,-3.2%,0.9%,?
O=C(Nc1ccc(N2CCN(c3ncccc3C(F)(F)F)CC2)nc1)c1cccs1,11.2µM*,2.33µM*,-18.6%,-5.4%,0.37µM*,-1.1%
O=C(CCS(=O)(=O)c1cc2c(cc1Cl)NC(=O)CO2)NCCc1ccc(Cl)cc1,nt,nt,nt,nt,nt,24.3%
Cn1c(=O)c2c(Nc3ccc(F)cc3)cc(=O)n(-c3ccccc3)c2n(C)c1=O,9.4%,?,-7.9%,-10.9%,2.33µM*,-7.2%
CC(=O)Nc1cc(NC(C)=O)cc(C(=O)OC(C)C(=O)Nc2ccc(S(=O)(=O)N3CCCC3)cc2)c1 (stereo not drawn),8.1%,-6.6%,10.0%,2.1%,1.6%,0.0%
C=CC(C)(O)CCC=C(C)C (stereo not drawn),9.4%,28.5%,-2.8%,-13.5%,?,?
COCCc1nn2c(=O)cc(COC(=O)c3ccc(C(C)(C)C)cc3)nc2s1,nt,nt,nt,nt,nt,-2.6%
COC(=O)c1cn(NC(=O)C2CCC(C(C)(C)C)CC2)c(=O)c2ccccc12 (stereo not drawn),12.3%,4.15µM*,-18.1%,-31.4%,15.7%,-2.3%
COc1cc(-c2nc3c(c(C)nn3-c3ccccc3)c3cc(OC)c(OC)cc23)ccc1O,?,?,1.1%,-5.7%,2.94µM*,7.1%
O=C(NC1=C(NC2CCS(=O)(=O)C2)C(=O)c2ccccc2C1=O)c1ccccc1 (stereo not drawn),?,?,2.3%,-42.3%,1.65µM*,-0.7%
Cc1ccc(C)c(N2CCN(C(=O)C3CCCN(S(=O)(=O)c4c(C)noc4C)C3)CC2)c1 (stereo not drawn),11.2µM*,-23.7%,-12.6%,-77.4%,11.7µM*,-17.1%
C/C(=N\NC(=O)Cc1ccc(Cl)c(Cl)c1)c1cccnc1,3.1%,-23.7%,70.3%,-15.9%,3.7%,-7.1%
CCCCNC(=O)CCCn1c(=O)c2ccccc2n(Cc2cccc(Cl)c2)c1=O,nt,nt,nt,nt,nt,-6.3%
COc1ccccc1N1CCN(Cc2ccc(C(=O)O)cc2)CC1,11.3%,7.0%,8.6%,-24.4%,0.0%,1.7%
O=C(Nc1cccc(NC(=O)c2ccc([N+](=O)[O-])o2)c1)c1ccco1,?,-3.4%,7.5%,-18.1%,9.28µM*,-0.6%
CCOC(=O)c1[nH]c2ccc(OC)cc2c1NC(=S)N1CCN(c2cccc(C)c2C)CC1,10µM*,-27.3%,0.2%,89.1%,?,-11.4%
Cc1cccc(-c2nc3c(c(SCC(=O)N4CCOCC4)n2)COC(C)(C)C3)c1,-23.9%,11.7µM*,18.5%,44.4%,?,0.2%

# Source: PubChem (National Center for Advancing Translational Sciences (NCATS))
